The supplement of paper PMC4206461
A number with no mark means an inactive call.

Each compound was assayed on Pseudomonas aeruginosa PA14 dppBCDF deletion mutant (assay: respiration area under curve with compound as sole nitrogen source, 24 h (OmniLog AUC (arbitrary units)); higher = more respiration / better utilisation as nitrogen source; extreme values may be limits of the assay).
Procedure: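 Biolog Phenotype MicroArray plates PM6-PM8: each di/tripeptide is the sole nitrogen source. Tetrazolium reduction was read in the OmniLog every 15 min for 24 h at 37°C and summarised as area under the respiration curve (arbitrary units). Values below 2000 count as no respiration. Strain is the dipeptide ABC transporter deletion mutant.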

Row | SMILES | respiration area under curve
1 | CC(C)C[C@H](NC(=O)CNC(=O)CN)C(=O)O (plate: PM8) | 0
2 | CC(C)C[C@@H](NC(=O)CNC(=O)CN)C(=O)O (plate: PM8) | 4.75
